The values that follow come from PMC5540273 (PLoS ONE, 2017).
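Further: KINOMEscan kinase panel screen.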

For one test, the system named is AKT3. Conditions: concentration: 1 μM, replicates: in singlicate; n = 1.
With `CCCCc1nn2ncccc2c1-c1ccnc(NC2CC2)n1` [GW684374], the “%Inh” value worked out at 0%.
In the case of `COC(=O)C(NC(=O)NC1CCN(c2ccnc(Nc3ccc(F)cc3)n2)C1)c1ccccc1` (centres unmarked) [GSK1379712], the “%Inh” value turned out to be 0%.
On the same count and under the same terms, then `O=c1cc(N2CCOCC2)nc2n(Cc3ccccc3F)ccn12` [GSK2297428], with 0%.
The same measure, in the same setting: then `COc1cc2ncnc(Nc3cccc(Br)c3)c2cc1OC.Cl` [GI230329], with 16%; and `CS(=O)(=O)Cc1ccc(Nc2nccc(-c3c(-c4cccc(NC(=O)C5CCCCC5)c4)nn4ncccc34)n2)cc1` [GSK350559], with 0%; and `Cc1cnc(N)c(/C=C/c2cncc(C(=O)NCCc3ccc(Cl)cc3Cl)c2)c1.Cl` [GSK190937], with 0%.
On the same count and under the same terms, then `CS(=O)(=O)CCNCc1nc(-c2ccc3ncnc(Nc4ccc5c(cnn5Cc5ccccc5)c4)c3c2)cs1.Cl.Cl` [GW569716], with 0%.
Turning to `CC[C@@H]1CO[C@H](C(=O)Nc2ccccc2)CN1c1cc(-c2ccc3c(N)n[nH]c3c2)nc(NC)n1` [GSK2376236], the “%Inh” value is recorded as 0%.
On to `CC(=O)c1c(C)c2cnc(Nc3ccc(N4CCNCC4)cn3)nc2n(C2CCCC2)c1=O`, for which the “%Inh” value was determined as 11%.
For `COc1ccc(-c2coc3ccc(-c4nnc(C)o4)cc23)cc1`, the “%Inh” value came to 2%.
On the same count and under the same terms, then `Cc1c(Cn2c(C)c(C)n3c(=O)cc(N4CCOCC4)nc23)cccc1C(F)(F)F` [GSK2328680], with 0%.
On the same count and under the same terms, then `CNc1cc(-c2ccc3c(N)n[nH]c3c2)nc(N)n1` [GSK2224810], with 0%; and `Cc1ccc(NC(=O)c2ccc(Cl)cc2)cc1-c1ccc(C(=O)Nc2ccncc2)cc1` [GSK1398467], with 0%.
Consider `CCn1c(-c2ccccc2)nc2cnccc21` [SB-733416], for which the “%Inh” value was 0%.
Still for that read-out and setting: then `CN1c2ccc(-c3ccc(C(N)=O)cc3)cc2-c2[nH]ncc2S1(=O)=O`, with 0%.
On the same count and under the same terms, then `CS(=O)(=O)CCNCc1nc(-c2ccc3ncnc(Nc4ccc(OCc5ccccc5)c(Cl)c4)c3c2)cs1.Cl` [GW582764], with 0%.
Still for that read-out and setting: then `COC(=O)c1cccc(NC(=O)NC2CCN(c3ccnc(Nc4ccc(OC)cc4)n3)C2)c1` (centres unmarked) [GSK1379746], with 0%; and `NS(=O)(=O)c1cccc(N/C=C2\C(=O)Nc3ccc(S(=O)(=O)Cc4c(Cl)cccc4Cl)cc32)c1` [GSK398099], with 0%.
On to `CC(=O)c1cccc(NC(=O)NC2CCN(c3ccnc(Nc4ccc(F)cc4)n3)C2)c1` (centres unmarked) [GSK1379710], for which the “%Inh” value turned out to be 0%.
The same measure, in the same setting: then `O=C1NC(=O)C(c2ccc(Cl)cc2)=C1Nc1cccc(Cl)c1` [SB-317651], with 0%.
Same read-out and setting: then `Cc1ccc(-c2nc(Nc3ccncc3)c3ccccc3n2)s1` [GSK189015], with 3%; and `Cn1cnc2c(N)ncnc21` [SKF-97623], with 0%.
On the same count and under the same terms, then `CNc1nc(-c2ccc3c(N)n[nH]c3c2)cc(N2C[C@@H](C(=O)NC3CCCCC3)OC[C@H]2C)n1` [GSK2375584], with 0%; and `O=C(Nc1n[nH]c2nc(-c3ccco3)c(Br)cc12)C1CCN(Cc2ccccc2)C1.O=C(O)[C@H](O)[C@@H](O)C(=O)O` (centres unmarked) [SB-742034], with 3%.
With `COc1ccc(Nc2nccc(NCCNC(=O)Nc3cc(C)ccc3C)n2)cc1` [GSK1379899], the “%Inh” value was found to be 0%.
Still for that read-out and setting: then `CC(C)c1cc(-c2ccc3c(N)n[nH]c3c2)nc(N)n1` [GSK2250882], with 0%; and `O=C(Nc1n[nH]c2nc(-c3cccs3)c(Br)cc12)C1CCCC1` [SB-743341], with 0%.
Same read-out and setting: then `O=C1NC(=O)C(c2ccc(Cl)cc2)=C1Nc1ccc(O)cc1` [SB-340867], with 0%; and `COc1ccc(Nc2nccc(N3CCC(NC(=O)C(C)c4ccc(Cl)cc4)CC3)n2)cc1` (centres unmarked) [GSK1379812], with 3%.
With `CC(C)c1ccc(O)cc1Nc1ccnc2ccc(C(F)(F)F)cc12` [GW482059], the “%Inh” value is given as 0%.
The same measure, in the same setting: then `CCn1c(-c2c(N)noc2C)nc2cnccc21` [SB-737856], with 0%.
On to `COc1ccc(Nc2nccc(N3CCC(NC(=O)C(C)c4ccc(Cl)cc4)C3)n2)cc1` (centres unmarked) [GSK1379735], for which the “%Inh” value came to 0%.
As for `O=c1cc(N2CCOCC2)nc2n(Cc3cccc(Cl)c3Cl)c3ccccc3n12` [GSK2299009], the “%Inh” value came out at 0%.
The same measure, in the same setting: then `CC(=O)c1c(C)c2cnc(Nc3ccn(C)n3)nc2n(C2CCCC2)c1=O`, with 0%.
Same read-out and setting: then `Cc1nccc(-c2c(-c3ccc(F)cc3)ncn2CCCN2CCOCC2)n1.Cl` [SB-282975], with 0%; and `COc1ccc(CSc2nnc(-c3ccc4c(c3)CCO4)o2)cc1`, with 0%.
On the same count and under the same terms, then `Cc1ccc(NC(=O)Nc2ccc(Cl)cc2)cc1-c1ccc(C(=O)Nc2ccncc2)cc1` [GSK1398472], with 0%.

The next test has as its system ALK. Conditions: concentration: 1 μM, replicates: in singlicate; n = 1.
Regarding `CCCCc1nn2ncccc2c1-c1ccnc(NC2CC2)n1` [GW684374], the “%Inh” value came to 17%.
On the same count and under the same terms, then `COC(=O)C(NC(=O)NC1CCN(c2ccnc(Nc3ccc(F)cc3)n2)C1)c1ccccc1` (centres unmarked) [GSK1379712], with 19%; and `O=c1cc(N2CCOCC2)nc2n(Cc3ccccc3F)ccn12` [GSK2297428], with 0%.
The same measure, in the same setting: then `COc1cc2ncnc(Nc3cccc(Br)c3)c2cc1OC.Cl` [GI230329], with 0%; and `CS(=O)(=O)Cc1ccc(Nc2nccc(-c3c(-c4cccc(NC(=O)C5CCCCC5)c4)nn4ncccc34)n2)cc1` [GSK350559], with 29%.
The same measure, in the same setting: then `Cc1cnc(N)c(/C=C/c2cncc(C(=O)NCCc3ccc(Cl)cc3Cl)c2)c1.Cl` [GSK190937], with 0%.
Regarding `CS(=O)(=O)CCNCc1nc(-c2ccc3ncnc(Nc4ccc5c(cnn5Cc5ccccc5)c4)c3c2)cs1.Cl.Cl` [GW569716], the “%Inh” value turned out to be 31%.
Same read-out and setting: then `CC[C@@H]1CO[C@H](C(=O)Nc2ccccc2)CN1c1cc(-c2ccc3c(N)n[nH]c3c2)nc(NC)n1` [GSK2376236], with 0%.
For `CC(=O)c1c(C)c2cnc(Nc3ccc(N4CCNCC4)cn3)nc2n(C2CCCC2)c1=O`, the “%Inh” value came to 5%.
The same measure, in the same setting: then `COc1ccc(-c2coc3ccc(-c4nnc(C)o4)cc23)cc1`, with 0%; and `Cc1c(Cn2c(C)c(C)n3c(=O)cc(N4CCOCC4)nc23)cccc1C(F)(F)F` [GSK2328680], with 3%.
On the same count and under the same terms, then `CNc1cc(-c2ccc3c(N)n[nH]c3c2)nc(N)n1` [GSK2224810], with 5%; and `Cc1ccc(NC(=O)c2ccc(Cl)cc2)cc1-c1ccc(C(=O)Nc2ccncc2)cc1` [GSK1398467], with 18%; and `CCn1c(-c2ccccc2)nc2cnccc21` [SB-733416], with 36%.
The same measure, in the same setting: then `CN1c2ccc(-c3ccc(C(N)=O)cc3)cc2-c2[nH]ncc2S1(=O)=O`, with 30%; and `CS(=O)(=O)CCNCc1nc(-c2ccc3ncnc(Nc4ccc(OCc5ccccc5)c(Cl)c4)c3c2)cs1.Cl` [GW582764], with 35%; and `COC(=O)c1cccc(NC(=O)NC2CCN(c3ccnc(Nc4ccc(OC)cc4)n3)C2)c1` (centres unmarked) [GSK1379746], with 20%.
Regarding `NS(=O)(=O)c1cccc(N/C=C2\C(=O)Nc3ccc(S(=O)(=O)Cc4c(Cl)cccc4Cl)cc32)c1` [GSK398099], the “%Inh” value is 8%.
Still for that read-out and setting: then `CC(=O)c1cccc(NC(=O)NC2CCN(c3ccnc(Nc4ccc(F)cc4)n3)C2)c1` (centres unmarked) [GSK1379710], with 25%; and `O=C1NC(=O)C(c2ccc(Cl)cc2)=C1Nc1cccc(Cl)c1` [SB-317651], with 0%.
Still for that read-out and setting: then `Cc1ccc(-c2nc(Nc3ccncc3)c3ccccc3n2)s1` [GSK189015], with 26%.
The same measure, in the same setting: then `Cn1cnc2c(N)ncnc21` [SKF-97623], with 28%; and `CNc1nc(-c2ccc3c(N)n[nH]c3c2)cc(N2C[C@@H](C(=O)NC3CCCCC3)OC[C@H]2C)n1` [GSK2375584], with 0%; and `O=C(Nc1n[nH]c2nc(-c3ccco3)c(Br)cc12)C1CCN(Cc2ccccc2)C1.O=C(O)[C@H](O)[C@@H](O)C(=O)O` (centres unmarked) [SB-742034], with 5%.
With `COc1ccc(Nc2nccc(NCCNC(=O)Nc3cc(C)ccc3C)n2)cc1` [GSK1379899], the “%Inh” value is listed as 1%.
As to `CC(C)c1cc(-c2ccc3c(N)n[nH]c3c2)nc(N)n1` [GSK2250882], the “%Inh” value is 0%.
For `O=C(Nc1n[nH]c2nc(-c3cccs3)c(Br)cc12)C1CCCC1` [SB-743341], the “%Inh” value is 1%.
Consider `O=C1NC(=O)C(c2ccc(Cl)cc2)=C1Nc1ccc(O)cc1` [SB-340867], for which the “%Inh” value is reported as 0%.
The same measure, in the same setting: then `COc1ccc(Nc2nccc(N3CCC(NC(=O)C(C)c4ccc(Cl)cc4)CC3)n2)cc1` (centres unmarked) [GSK1379812], with 18%; and `CC(C)c1ccc(O)cc1Nc1ccnc2ccc(C(F)(F)F)cc12` [GW482059], with 15%.
In the case of `CCn1c(-c2c(N)noc2C)nc2cnccc21` [SB-737856], the “%Inh” value is 35%.
With `COc1ccc(Nc2nccc(N3CCC(NC(=O)C(C)c4ccc(Cl)cc4)C3)n2)cc1` (centres unmarked) [GSK1379735], the “%Inh” value was 25%.
On to `O=c1cc(N2CCOCC2)nc2n(Cc3cccc(Cl)c3Cl)c3ccccc3n12` [GSK2299009], for which the “%Inh” value is reported as 25%.
Regarding `CC(=O)c1c(C)c2cnc(Nc3ccn(C)n3)nc2n(C2CCCC2)c1=O`, the “%Inh” value is 6%.
On the same count and under the same terms, then `Cc1nccc(-c2c(-c3ccc(F)cc3)ncn2CCCN2CCOCC2)n1.Cl` [SB-282975], with 9%.
Same read-out and setting: then `COc1ccc(CSc2nnc(-c3ccc4c(c3)CCO4)o2)cc1`, with 0%.
On the same count and under the same terms, then `Cc1ccc(NC(=O)Nc2ccc(Cl)cc2)cc1-c1ccc(C(=O)Nc2ccncc2)cc1` [GSK1398472], with 46%.
